PAFAH2 FP inh = PAFAH2 enzyme inhibitors, primary screen, biochemical, fluorescence polarization, human; recombinant PAFAH2, FP-rhodamine activity probe; inhibition, % at 3.39 µM; AID 492956, 2010; 340,000 compounds, 0.99% hits;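 active = inhibition above the mean over all tested compounds plus 3 SD, cut at about 30% in these data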;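 also: inhibitors block probe labeling of enzyme so polarization drops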
PAFAH1B3 FP inh = PAFAH1B3 enzyme inhibitors, primary screen, biochemical, fluorescence polarization, human; inhibition, % at 3.39 µM; 340,000 compounds, 0.28% hits; Platelet-activating factor acetylhydrolase IB subunit alpha1 (Homo sapiens), Q15102; recombinant PAFAH1B3, FP-rhodamine probe;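 active = inhibition above the screen-wide average of all tested compounds plus 3 SD, cut at about 25% in these data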
LYPLA2 inh = LYPLA2 inhibitors, primary screen, counter-screen for PME1 inhibitor project, biochemical, fluorescence polarization, FP-Rh probe ABPP; Acyl-protein thioesterase 2 (Homo sapiens), O95372; recombinant LYPLA2; inhibition, % at 5.9 µM; 320,000 compounds, 0.38% hits; AID 2177, 2009;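 active = inhibition above the screen-wide mean plus 3 SD, limit set per campaign, cut at about 26% in these data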
Target sequence (O95372 whole entry, looked up): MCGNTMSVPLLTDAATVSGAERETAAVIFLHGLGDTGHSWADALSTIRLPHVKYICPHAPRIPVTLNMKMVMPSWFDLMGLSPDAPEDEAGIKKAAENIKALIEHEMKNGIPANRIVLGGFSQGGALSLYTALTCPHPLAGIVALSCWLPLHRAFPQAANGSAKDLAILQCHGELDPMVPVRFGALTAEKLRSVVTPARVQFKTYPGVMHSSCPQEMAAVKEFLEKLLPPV
PAFAH1B2 FP inh = PAFAH1B2 enzyme inhibitors, primary screen, biochemical, fluorescence polarization, human; recombinant PAFAH1B2, FP-rhodamine activity probe; 340,000 compounds, 1.2% hits; Platelet-activating factor acetylhydrolase IB subunit alpha2 (Homo sapiens), P68402; inhibition, % at 3.39 µM;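 active = inhibition above the mean of all tested compounds plus 3 SD, cut at about 24% in these data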
Target sequence (P68402 whole entry, looked up): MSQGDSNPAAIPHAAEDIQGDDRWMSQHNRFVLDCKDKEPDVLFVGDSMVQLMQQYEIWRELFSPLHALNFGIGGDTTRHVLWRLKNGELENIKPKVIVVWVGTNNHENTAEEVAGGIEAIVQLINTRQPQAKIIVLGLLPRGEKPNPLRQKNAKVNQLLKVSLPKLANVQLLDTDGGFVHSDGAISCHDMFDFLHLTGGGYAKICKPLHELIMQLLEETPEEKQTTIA
LYPLA1 inh = LYPLA1 inhibitors, primary screen, counter-screen for PME1 inhibitor project, biochemical, fluorescence polarization, FP-Rh probe ABPP; Acyl-protein thioesterase 1 (Homo sapiens), O75608; recombinant LYPLA1; inhibition, % at 5.9 µM; 320,000 compounds, 0.16% hits; AID 2174, 2009;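 active = inhibition above the mean of all tested compounds plus 3 SD, set per campaign, cut at about 14% in these data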;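 also: inhibitors block serine hydrolase probe labeling of LYPLA1 so polarization falls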
Target sequence (O75608 whole entry, looked up): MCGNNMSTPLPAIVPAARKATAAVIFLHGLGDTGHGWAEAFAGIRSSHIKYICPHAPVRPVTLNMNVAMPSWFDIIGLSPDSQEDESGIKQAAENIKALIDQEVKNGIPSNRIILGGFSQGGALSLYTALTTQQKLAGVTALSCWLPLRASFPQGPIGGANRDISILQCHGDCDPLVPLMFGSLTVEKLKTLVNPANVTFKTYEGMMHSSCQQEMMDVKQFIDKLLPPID
pPAFAH inh = pPAFAH enzyme inhibitors, primary screen, biochemical, fluorescence polarization, human; recombinant pPAFAH, FP-rhodamine probe fluorescence polarization; inhibition, % at 3.39 µM; Platelet-activating factor acetylhydrolase (Homo sapiens), Q13093; 330,000 compounds, 1.5% hits;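 active = inhibition above the mean inhibition across the screen plus 3 SD, cut at about 25% in these data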;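 also: inhibitors block binding of the rhodamine activity-based probe so polarization drops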
Of the large screens only hits and unclear results are named; the others gave an inactive call. Shown are actives, neighbours in structure and some others; about 2.9% of the full set was active somewhere.

COc1ccc(C(=O)NC(C)c2cc(OC)c(OC)cc2Br)cc1 (stereo unspecified)	none
Cc1cccc(Nc2nnc(SCC(O)=C(C#N)c3nc4ccccc4[nH]3)s2)c1	PAFAH1B2 FP inh 26 (no result: LYPLA2 inh, LYPLA1 inh, pPAFAH inh)
Cc1ccc(CN2C(=O)CSC2c2ccc(F)cc2)cc1 (stereo unspecified)	PAFAH1B2 FP inh 25.7
Oc1[nH]c2ccccc2c1N=Nc1ccccc1Cl	none (no result: LYPLA2 inh, LYPLA1 inh, pPAFAH inh)
O=C(C[C@H]1C/C=C\C[C@@H](Cc2ccc(F)cc2)C(=O)OC[C@H]2CCCN2C1=O)N[C@@H](CO)Cc1ccccc1	PAFAH1B2 FP inh 35.1 (no result: LYPLA2 inh, LYPLA1 inh)
CC(=O)CCc1ccc(Oc2nc(-c3cccnc3)nc3ccccc23)cc1	pPAFAH inh 25
O=C(c1ccc(CS(=O)Cc2ccc(Cl)cc2)o1)N1CCN(c2cccc(Cl)c2)CC1 (stereo unspecified)	pPAFAH inh 25.7
COc1ccc(NS(=O)(=O)c2ccc(NS(=O)(=O)c3cccc(C(=O)O)c3)cc2)cc1	none
O=C(Nc1ccc(C(=O)N2CCCC2)cc1)C1CCCCC1	none (no result: LYPLA2 inh, LYPLA1 inh, pPAFAH inh)
CN(C)S(=O)(=O)c1ccc(C(=O)Nc2cc3c(cc2C(=O)O)OCCCO3)cc1	none
CC(=O)Nc1ccccc1Nc1nc(NCCO)nc(N2CCCC2)n1	none
Cc1ccc(NS(=O)(=O)c2ccc3[nH]c(=O)[nH]c3c2)c(C)c1	pPAFAH inh 28
CCc1ccc(C2=NN(CCC(=O)NCC3CCCO3)C(=O)CC2)cc1 (stereo unspecified)	none
O=C(CSc1ncn[nH]1)NC12CC3CC(CC(C3)C1)C2	none
S=c1[nH]nc(-c2ccc(Cl)cc2)n1Cc1ccccc1	PAFAH1B2 FP inh 37.1
Cc1cc(C(=O)OCC(=O)Nc2c(Cl)cccc2C(F)(F)F)c(C)o1	none
CN(CC(=O)NCc1ccc(F)cc1)Cc1ccc(Br)cc1	PAFAH1B2 FP inh 25
CC(=O)Nc1cccc(C(=O)OCC(=O)NNC(=O)c2ccc([N+](=O)[O-])cc2)c1	none
CCOC(=O)c1ccc(N2CCN(c3ccc(F)cc3)CC2)c(NC(=O)Nc2cccc(OC)c2)c1	pPAFAH inh 29
CC(C)(C)NC(=O)C(=O)NNC(=O)COc1ccc(Br)cc1	PAFAH1B2 FP inh 31
CCOc1ccc(-n2cc(-c3ccccc3)c3c(=S)nc[nH]c32)cc1	pPAFAH inh 28
C=CC[C@@H](CC(=O)NCCO)C(=O)N[C@@H](C)COC(=O)[C@H](CC=C)CC(=O)OC(C)(C)C	none (no result: LYPLA2 inh, LYPLA1 inh)
C(=N\Nc1nc(N2CCCCC2)nc(N2CCCCC2)n1)/c1c[nH]c2ccccc12	none
Cn1cnnc1SCc1ccccc1	none
COc1ccccc1-c1c(C)nn2c(N3CCN(Cc4ccccc4)CC3)cc(C)nc12	pPAFAH inh 28
Cc1ccc(SCC(=O)OCC(=O)N2CCN(C(=O)c3ccco3)CC2)c(C)c1	pPAFAH inh 33.6
Nc1nc(C2CCCCC2)cs1	PAFAH1B2 FP inh 57.6
O=C(NCC(c1ccco1)N1CCCC1)c1cccc(S(=O)(=O)Nc2ccc(Br)cc2)c1 (stereo unspecified)	pPAFAH inh 28.1
O=C(COC(=O)Cc1ccccc1F)Nc1ccc(SC(F)F)cc1	pPAFAH inh 26
CSc1nc2ccc(NS(=O)(=O)c3ccc4c(c3)OCCO4)cc2s1	pPAFAH inh 30.4
CC(=O)Nc1ccc(Nc2nc(-c3ccccc3)nc3ccccc23)cc1	pPAFAH inh 28
CCN(CC(=O)Nc1ccc(NC(C)=O)cc1)CC(=O)Nc1ccc(F)c(Cl)c1	none
O=C(N/N=C1\CCSc2ccc(F)cc21)c1cccnc1	none
COc1ccc(OC)c(-n2c(C)cc(C=O)c2C)c1	none
CSc1nc(N2CCN(C)CC2)c2c(c1C#N)CC(C)(C)OC2	none
COC(=O)/C(=C/Nc1ccccc1)[N+](=O)[O-]	none
CCc1ccc([C@H]2C(C(=O)O)=C[C@@H](C(C)(C)C)N2S(=O)(=O)c2ccc(C)cc2)cc1	none (no result: LYPLA2 inh, LYPLA1 inh)
N#Cc1c(Nc2cccc(F)c2)sc2c(O)cc(=O)[nH]c12	pPAFAH inh 25 (no result: PAFAH2 FP inh, PAFAH1B3 FP inh, PAFAH1B2 FP inh)
Cc1ccc(S(=O)(=O)/N=C2/C=C(Sc3ncn[nH]3)C(=O)c3ccccc32)c(C)c1	LYPLA2 inh 31 (no result: PAFAH2 FP inh, PAFAH1B3 FP inh, PAFAH1B2 FP inh)
COc1ccc(NS(=O)(=O)c2cccc(-c3nnc(-c4ccccc4)o3)c2)cc1	pPAFAH inh 29.7
CC1(OC(=O)c2ccc(Cl)nc2)C(=O)C=C2C=C3CCCN3C=C2C1=O (stereo unspecified)	none
O=C(COC(=O)c1cc(S(=O)(=O)N2CCOCC2)ccc1F)Nc1ccc(Cl)cn1	none
Cc1c(NC(=O)COC(=O)COc2ccc(Nc3ccccc3)cc2)c(=O)n(-c2ccccc2)n1C	pPAFAH inh 25
CC1(OC(=O)CCc2ccccc2)C(=O)C=C2C=C(c3ccc(C#N)cc3)N(Cc3ccccc3)C=C2C1=O (stereo unspecified)	none
COc1ccc(CNc2cc([N+](=O)[O-])ccc2OC)cc1	none
O=C(Nc1cccnc1)c1ccc(C(=O)Nc2cccnc2)cc1	none
O=C(c1ccccc1)N1CCN(C(=O)c2nn3c(C(F)(F)F)cc(-c4ccco4)nc3c2Br)CC1	pPAFAH inh 34.3
CC1(OC(=O)CCc2ccccc2)C(=O)C=C2C=C(c3ccc(C#N)cc3)N(Cc3ccco3)C=C2C1=O (stereo unspecified)	pPAFAH inh 33
COc1cc2c(c3oc(-c4ccccc4)cc(=O)c13)C=CC(C)(C)O2	none
CN(C)S(=O)(=O)c1ccc(NC(=O)CN2CCN(C(c3ccccc3)c3ccccc3)CC2)cc1	none
O=C(CSc1ccccc1)OCC(=O)N1CCN(C(=O)c2ccco2)CC1	pPAFAH inh 25.5
O=c1cc(-c2ccccc2)oc2cc(OCc3ccccc3)cc(O)c12	none
CC1=C(SCc2ccccc2)C(=O)c2ccccc2C1=O	PAFAH2 FP inh 45.8, PAFAH1B3 FP inh 48.4 (no result: LYPLA2 inh, LYPLA1 inh, pPAFAH inh)
COc1cccc(NC(=O)CN(C)C(=O)c2cc(-c3ccco3)nc3ccccc23)c1	none
Cc1nc(-c2ccc(S(=O)(=O)N3CCN(C4c5ccccc5-c5ccccc54)CC3)s2)cs1	none
CCc1ccc(CNc2ccc(N3CCN(C(C)=O)CC3)cc2)cc1	pPAFAH inh 30
CC(=O)c1c(C)[nH]c(C(=O)COC(=O)CN2C(=O)C3CCCCC3C2=O)c1C (stereo unspecified)	none (no result: LYPLA2 inh, LYPLA1 inh)
Cn1cnnc1SCc1ccc(-c2ccc(Br)cc2)o1	pPAFAH inh 26.3
